Here are results for 16 compounds from ChEMBL document CHEMBL1961873, “Compounds: GSK PKIS; Assays: Nanosyn kinase panel” (2012).

In assay [1] the target is Tyrosine-protein kinase receptor UFO (Homo sapiens) (UniProt P30530). As to conditions: at 1 µM.
The target of assay [2] is Tyrosine-protein kinase Blk (Homo sapiens) (UniProt P51451). As to conditions: at 0.1 µM.
For assay [3] the target is unchanged. As to conditions: at 1 µM.
Assay [4] has as its target T1, Cytoplasmic tyrosine-protein kinase BMX (Homo sapiens) (UniProt P51813).
T1 sequence (whole entry): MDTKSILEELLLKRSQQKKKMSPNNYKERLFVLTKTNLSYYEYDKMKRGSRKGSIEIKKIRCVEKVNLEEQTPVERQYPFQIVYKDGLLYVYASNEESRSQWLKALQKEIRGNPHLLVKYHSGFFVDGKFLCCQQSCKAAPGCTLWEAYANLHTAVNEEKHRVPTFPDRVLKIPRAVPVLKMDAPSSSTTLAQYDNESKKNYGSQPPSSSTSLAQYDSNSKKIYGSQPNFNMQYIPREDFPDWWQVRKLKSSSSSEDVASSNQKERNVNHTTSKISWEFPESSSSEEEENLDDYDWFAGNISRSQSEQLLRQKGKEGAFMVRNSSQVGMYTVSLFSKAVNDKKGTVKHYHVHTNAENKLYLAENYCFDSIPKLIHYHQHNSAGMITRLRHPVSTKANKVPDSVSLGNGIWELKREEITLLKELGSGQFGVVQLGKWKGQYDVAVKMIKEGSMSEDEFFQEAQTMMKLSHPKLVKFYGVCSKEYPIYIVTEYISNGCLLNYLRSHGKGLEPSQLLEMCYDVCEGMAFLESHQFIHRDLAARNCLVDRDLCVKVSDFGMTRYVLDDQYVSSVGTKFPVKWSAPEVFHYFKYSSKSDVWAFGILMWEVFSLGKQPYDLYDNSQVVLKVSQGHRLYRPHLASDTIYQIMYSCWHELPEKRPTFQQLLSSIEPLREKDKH
Particulars: at 0.1 µM.

Assay [5] addresses T1, Cytoplasmic tyrosine-protein kinase BMX (Homo sapiens). Particulars: at 1 µM.
Assay [6] deals with Protein-tyrosine kinase 6 (Homo sapiens) (UniProt Q13882). As to conditions: at 0.1 µM.
Protein-tyrosine kinase 6 (Homo sapiens), sequence (Q13882 whole entry, looked up): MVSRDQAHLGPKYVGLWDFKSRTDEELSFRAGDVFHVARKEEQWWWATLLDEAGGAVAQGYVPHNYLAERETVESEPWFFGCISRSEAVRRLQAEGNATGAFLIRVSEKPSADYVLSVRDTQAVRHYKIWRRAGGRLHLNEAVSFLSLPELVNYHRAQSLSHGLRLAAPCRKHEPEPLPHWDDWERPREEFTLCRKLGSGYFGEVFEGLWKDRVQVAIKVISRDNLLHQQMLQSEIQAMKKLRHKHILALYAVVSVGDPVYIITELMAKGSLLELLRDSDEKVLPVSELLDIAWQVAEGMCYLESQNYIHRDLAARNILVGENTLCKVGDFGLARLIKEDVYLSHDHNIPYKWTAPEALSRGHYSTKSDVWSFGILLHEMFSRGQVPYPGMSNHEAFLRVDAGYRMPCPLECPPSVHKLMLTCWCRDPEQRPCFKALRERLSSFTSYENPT
The target is the same in assay [7]. Particulars: at 1 µM.
The target in assay [8] is Tyrosine-protein kinase BTK (Homo sapiens) (UniProt Q06187). As to conditions: at 0.1 µM.
Tyrosine-protein kinase BTK (Homo sapiens), sequence (Q06187 whole entry): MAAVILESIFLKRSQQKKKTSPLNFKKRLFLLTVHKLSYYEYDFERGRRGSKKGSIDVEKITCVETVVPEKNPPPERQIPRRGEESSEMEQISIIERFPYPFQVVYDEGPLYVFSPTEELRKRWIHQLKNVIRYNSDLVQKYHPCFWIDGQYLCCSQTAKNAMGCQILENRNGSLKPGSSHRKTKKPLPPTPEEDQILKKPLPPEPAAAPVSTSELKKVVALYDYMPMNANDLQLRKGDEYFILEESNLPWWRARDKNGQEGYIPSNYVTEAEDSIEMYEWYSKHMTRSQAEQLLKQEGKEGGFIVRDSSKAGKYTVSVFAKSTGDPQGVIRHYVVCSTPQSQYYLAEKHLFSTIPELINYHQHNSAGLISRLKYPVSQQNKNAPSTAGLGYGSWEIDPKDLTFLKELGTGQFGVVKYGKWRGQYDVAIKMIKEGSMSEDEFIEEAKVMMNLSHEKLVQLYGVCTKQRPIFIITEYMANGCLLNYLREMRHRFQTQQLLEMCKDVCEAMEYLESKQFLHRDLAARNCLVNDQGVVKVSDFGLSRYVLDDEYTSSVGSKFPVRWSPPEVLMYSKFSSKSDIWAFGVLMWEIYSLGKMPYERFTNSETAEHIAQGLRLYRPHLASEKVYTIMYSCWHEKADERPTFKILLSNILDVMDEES
For assay [9] the target is unchanged. Particulars: at 1 µM.
Assay [10] addresses Tyrosine-protein kinase CSK (Homo sapiens) (UniProt P41240). As to conditions: at 0.1 µM.

Several values for one entry are separate records, joined by “and”; a condition that tells them apart may be missing. Equal values may be shown once.

Tyrosine-protein kinase receptor UFO (Homo sapiens), sequence (P30530 whole entry): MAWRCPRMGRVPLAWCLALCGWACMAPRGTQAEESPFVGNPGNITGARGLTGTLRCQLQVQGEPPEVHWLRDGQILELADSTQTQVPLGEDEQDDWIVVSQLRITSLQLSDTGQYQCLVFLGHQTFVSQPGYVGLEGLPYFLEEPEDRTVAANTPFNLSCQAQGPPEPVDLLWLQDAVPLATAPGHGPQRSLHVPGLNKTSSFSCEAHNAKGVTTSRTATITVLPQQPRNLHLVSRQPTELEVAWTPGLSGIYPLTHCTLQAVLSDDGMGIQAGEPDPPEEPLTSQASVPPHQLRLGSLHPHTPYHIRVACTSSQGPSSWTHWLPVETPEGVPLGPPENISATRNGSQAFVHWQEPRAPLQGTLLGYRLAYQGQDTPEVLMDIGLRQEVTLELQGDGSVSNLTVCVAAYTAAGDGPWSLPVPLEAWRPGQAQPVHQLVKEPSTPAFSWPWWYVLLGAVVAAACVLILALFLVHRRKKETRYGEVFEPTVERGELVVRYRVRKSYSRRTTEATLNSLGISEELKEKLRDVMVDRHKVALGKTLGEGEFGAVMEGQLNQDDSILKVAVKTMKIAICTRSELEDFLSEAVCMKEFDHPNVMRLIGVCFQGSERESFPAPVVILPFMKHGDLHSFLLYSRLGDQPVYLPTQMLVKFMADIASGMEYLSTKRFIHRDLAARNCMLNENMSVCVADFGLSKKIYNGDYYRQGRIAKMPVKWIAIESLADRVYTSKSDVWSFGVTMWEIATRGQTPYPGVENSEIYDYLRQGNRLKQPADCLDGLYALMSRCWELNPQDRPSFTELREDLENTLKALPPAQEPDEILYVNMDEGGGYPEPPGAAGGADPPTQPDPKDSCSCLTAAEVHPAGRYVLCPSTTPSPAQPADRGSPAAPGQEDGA
Tyrosine-protein kinase CSK (Homo sapiens), sequence (P41240 2-450 limits assumed): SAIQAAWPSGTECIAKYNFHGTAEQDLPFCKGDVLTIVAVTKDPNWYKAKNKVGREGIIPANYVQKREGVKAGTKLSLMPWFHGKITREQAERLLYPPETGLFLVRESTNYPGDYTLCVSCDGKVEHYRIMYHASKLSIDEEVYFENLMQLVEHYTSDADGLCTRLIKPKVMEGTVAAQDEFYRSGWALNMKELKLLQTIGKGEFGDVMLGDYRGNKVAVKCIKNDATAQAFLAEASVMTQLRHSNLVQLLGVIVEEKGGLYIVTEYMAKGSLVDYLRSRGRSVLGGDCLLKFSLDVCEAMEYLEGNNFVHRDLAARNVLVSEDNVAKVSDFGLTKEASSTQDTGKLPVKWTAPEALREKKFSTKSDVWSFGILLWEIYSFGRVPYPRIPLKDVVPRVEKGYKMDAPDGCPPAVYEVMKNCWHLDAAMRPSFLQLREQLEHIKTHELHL
Tyrosine-protein kinase Blk (Homo sapiens), sequence (P51451 2-505 limits assumed): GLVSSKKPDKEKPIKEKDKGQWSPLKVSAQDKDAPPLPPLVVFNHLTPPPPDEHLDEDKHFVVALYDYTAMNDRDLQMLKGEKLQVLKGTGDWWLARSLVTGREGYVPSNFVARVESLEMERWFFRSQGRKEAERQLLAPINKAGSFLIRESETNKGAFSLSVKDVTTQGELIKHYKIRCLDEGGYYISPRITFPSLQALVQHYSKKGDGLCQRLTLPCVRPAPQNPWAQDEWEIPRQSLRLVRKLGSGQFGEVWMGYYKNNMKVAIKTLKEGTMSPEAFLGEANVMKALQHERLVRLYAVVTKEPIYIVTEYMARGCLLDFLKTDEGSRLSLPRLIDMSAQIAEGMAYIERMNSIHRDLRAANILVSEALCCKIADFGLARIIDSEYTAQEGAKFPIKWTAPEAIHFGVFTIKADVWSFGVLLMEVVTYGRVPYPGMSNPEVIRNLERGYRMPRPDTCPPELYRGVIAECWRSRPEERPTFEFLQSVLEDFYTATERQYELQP

What is called inhibition is the drop in the measured response relative to a control, in per cent. Take `NS(=O)(=O)c1ccc(N/N=C2\C(=O)Nc3cccc(CCc4ccncc4)c32)cc1`: the inhibition in [1] was 0.32%; in assay [2] it was 4.33%; in assay [3], 10.4%; in assay [4], 3.67%; in assay [5], 4.79%; in assay [6] it was -0.69%. In addition, the inhibition is -1.07% in assay [7], 0.17% in assay [8], 0.16% in assay [9] and 1.04% in assay [10].

Take `COc1cc(Nc2ncc(-c3ccccc3)o2)cc(OC)c1`: the inhibition in assay [1] was -6.19%; in assay [2], 4.37%; in [3], 20.1%; in assay [4], 3.71%; in assay [5], 6.51%; in assay [6], 0.81%. Also, the inhibition was 7.86% in assay [7], -1.03% in [8], 0.87% in [9] and 3.66% in [10].

Consider `CC1(C)CC(n2cnc(-c3ccc(F)cc3)c2-c2ccnc(N)n2)CC(C)(C)N1`, for which the inhibition in [1] is 1.58%; in assay [2], 0.51%; in assay [3], 1.43%; in assay [4], -2.57%; in [5], 1.06%; in assay [6] it was -2.17%. The inhibition in assay [7] is 1.66%; in assay [8], -1.42%; in assay [9], -1.35%; in assay [10], -0.2%.

`NC(=O)c1ccc2c(-c3ccnc(NCCCO)n3)c(-c3ccc(F)cc3)nn2c1`: the inhibition amounted to 0.42% in assay [1]; 2.21% in assay [2]; 6.11% in [3]; 1.45% in [4]; 9.25% in assay [5]; 6.4% in assay [6]. Also, the inhibition came to 17.1% in assay [7], 0.41% in assay [8], 0.35% in assay [9] and 6.17% in [10].

Take `NS(=O)(=O)c1cccc(N/C=C2\C(=O)Nc3ccccc32)c1`: the inhibition in assay [1] is -2.91%; in [2], 2.39%; in [3], 8.59%; in assay [4] it was 2.23%; in assay [5], 5.84%; in assay [6], 3.79%. Also, the inhibition is 5.69% in assay [7], 0.73% in [8], -0.4% in assay [9] and 3.86% in assay [10].

Regarding `Cc1ccc(-c2cc3c(NC(=O)C4CC4)ncnc3o2)cc1`, the inhibition was -1.05% in [1]; 3.18% in [2]; 12.7% in [3]; -1.26% in assay [4]; 7.57% in assay [5]; 4% in assay [6]. For the same compound, the inhibition is 8.16% in assay [7], 0.73% in [8], 1.92% in [9] and 2.33% in assay [10].

In the case of `COc1cc(N2CCN(C(C)C)CC2)ccc1Nc1nc(Nc2cccc3ncccc23)c2cc[nH]c2n1`, the inhibition in assay [1] is 5.43%; in [2], 0.1%; in assay [3], 2.64%; in assay [4] it was 5.26%; in [5] it was -0.89%; in assay [6], -1.05%. Further, the inhibition is -2.93% in assay [7], -0.29% in [8], -0.05% in assay [9] and -1.28% in assay [10].

`CS(=O)(=O)CCNCc1ccc(-c2ccc3ncnc(Nc4ccc(OCc5cccc(C(F)(F)F)c5)cc4)c3c2)o1`: the inhibition in [1] is -5.12%; in assay [2], 2.51%; in assay [3] it was 6.32%; in [4], 3.21%; in assay [5] it was 6.44%; in assay [6], 2.67%. For the same compound, the inhibition in assay [7] was 3.19%; in [8], -2.4%; in assay [9] it was 0.46%; in assay [10], 2.05%.

For `CC1=C(C(=O)Nc2ccc3[nH]ncc3c2)C(c2ccc(F)cc2)N=C(c2ccc(C(F)(F)F)nc2)N1` (stereo not given), the inhibition in [1] was -0.71%; in assay [2], 2.98%; in [3] it was 3.72%; in [4], -0.04%; in [5], 3.01%; in assay [6], 2.13%. In addition, the inhibition in assay [7] was 3.49%; in assay [8] it was 0.06%; in assay [9], 0.16%; in [10] it was 1.42%.

For `CN1CCN(Cc2ccc(-c3cc4ncnc(Nc5ccc(OCc6cccc(F)c6)c(Cl)c5)c4s3)o2)CC1`, the inhibition in assay [1] was -0.55% and -6.25%; in assay [2], 2.97% and 3.59%; in assay [3], 13.3% and 15.7%; in [4], 1.68% and 6.37%; in assay [5], 5.03% and 3.73%; in assay [6] it was 6.28% and 7.91%. Also, the inhibition is 29.5% and 33.2% in assay [7]; -0.21% and -0.71% in assay [8]; 2.04% and 2.62% in [9]; 2.47% and 5.63% in [10].

On to `Cc1nnc(-c2cccc(-c3ccc(C(=O)NCC4CC4)cc3)c2)o1`, for which the inhibition in assay [1] was -8.4%; in assay [2], 3.6%; in assay [3], 1.41%; in assay [4], -0.51%; in assay [5], 5.89%; in [6], 6.64%. In addition, the inhibition in assay [7] came to 7.36%; in assay [8] it was 0.03%; in assay [9], 1.05%; in assay [10], 7.99%.

`NS(=O)(=O)c1ccc(N/N=C2\C(=O)Nc3ccc(C(=O)NCc4ccncc4)cc32)cc1`: the inhibition in assay [1] was -5.22%; in assay [2] it was 2.64%; in assay [3], 13.4%; in assay [4] it was -3.52%; in assay [5], 4.33%; in assay [6], 1.97%. Besides, the inhibition in [7] worked out at 4.41%; in assay [8] it was 0.85%; in assay [9], 0.4%; in assay [10], 2.94%.

`CS(=O)(=O)Nc1ccc(-c2cc(-c3ccccc3)cc(C(N)=O)c2N)cc1`: the inhibition in assay [1] was -0.04%; in assay [2] it was 0%; in assay [3], 4.17%; in [4], 1.21%; in assay [5], 0.72%; in assay [6], 0.76%. Moreover, the inhibition in [7] was 3.55%; in assay [8], -2.25%; in assay [9], -2.03%; in assay [10], 1.18%.

For `CN(c1ccc(NC(=O)NCCN2CCOCC2)cc1)c1ccnc(Nc2ccc(CS(C)(=O)=O)cc2)n1`, the inhibition in assay [1] was -4.88%; in assay [2] it was 2.89%; in assay [3], 8.61%; in assay [4], 0.59%; in assay [5], 22.6%; in [6], 2.66%. The inhibition in assay [7] amounted to 8.9%; in assay [8], 1.05%; in [9] it was 2.3%; in assay [10], 3.59%.

As for `COC(=O)Nc1nc2ccc(Oc3ccc(NC(=O)Nc4cc(C(F)(F)F)ccc4F)cc3)cc2s1`, the inhibition in assay [1] turned out to be 46.6%; in assay [2], 0.64%; in [3], 3.2%; in assay [4] it was 0.05%; in assay [5], 2.68%; in assay [6], 1.06%. In addition, the inhibition is 0.36% in assay [7], -0.69% in [8], -0.85% in assay [9] and 4.36% in assay [10].

For `CNC(=O)c1sc(-n2cnc3cc(OC)c(OC)cc32)cc1OCc1ccccc1C(F)(F)F`, the inhibition in assay [1] is -2.36%; in assay [2], 3.39%; in [3] it was 7.51%; in assay [4], 4.57%; in assay [5], 2.17%; in assay [6] it was 0.08%. Further, the inhibition in [7] is 2.98%; in [8], 0.62%; in assay [9] it was 3.2%; in assay [10], 3.42%.
